Screens as filed in PubChem.
Hits are enriched below; roughly 8% of the tested compounds scored in any of these assays.
HT1080 IDH1KD tx: qHTS for induction of synthetic lethality in tumor cells producing 2HG: qHTS for the HT-1080-IDH1KD cell line; HT-1080 IDH1 knockdown viability, ATP luminescence, 48 h; Potency, µM (titrated, usually from 46.1 µM), for the others: top-dose activity, negative = toxicity, actives largely listed as cytotoxic; 360,000 tested, 2% active; AID 686971, 2013;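 note: 0% = DMSO wells and -100% = cell-free medium wells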
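% activity derives from luminescence (CellTiter-Glo), normalised to DMSO and no-cell wells. HT-1080-IDH1KD cells, 750/well, had 48 h compound exposure at 37 °C.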
MCF10A rereplic: A quantitative high throughput screen for small molecules that induce DNA re-replication in MCF 10a normal breast cells | Potency, µM (top dose mostly 46.1 µM), without a hit: top-dose activity, positive = re-replication, actives largely listed as activators | 350,000 tested, 2.9% active | MCF 10A DNA re-replication, Hoechst nuclear intensity, 48 h | AID 624296, 2012; note: % of control where 0% means no effect; nearly all actives have a fitted effect of over 50% in size
KB-V1 cytotox: qHTS assay for MDR1-selective chemotherapeutics: Primary screen using the drug-selected MDR subline cells KB-V1. 400,000 tested, 3.4% active. KB-V1 MDR cells viability, CellTiter-Glo, 72 h. Potency, µM (doses to about 46.1 µM), hits mostly cytotoxic; note: % is set by controls: 0 for no effect and ±100 for the full control effect; nearly all actives have a fitted effect of over 60% in size
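In this primary screen, KB-V1 cells overexpressing P-gp are incubated with library compounds (lowest to highest concentration) for 72 h at 37 degrees C before a luminescent ATP viability read.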
HT1080-NT tox: qHTS for induction of synthetic lethality in tumor cells producing 2HG: qHTS for the HT-1080-NT fibrosarcoma cell line. AID 686970, 2013. 360,000 tested, 1.6% active. HT-1080-NT fibrosarcoma viability, CellTiter-Glo ATP luminescence, 48 h. Potency, µM (series often up to 46.1 µM), inactives show at the highest dose activity, negative = less viability, hits mostly cytotoxic;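 note: NT is the 2HG producing partner of a matched IDH1 knockdown line; 0% = DMSO-treated cells and -100% = media-only wells without cells; nearly all actives have a fitted effect of over 55% in size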
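Viability by CellTiter-Glo luminescence after 48 h compound exposure at 37C of HT-1080-NT cells (750/well, RPMI, 5% FBS). % activity scaled between DMSO wells and medium-only wells, then curve-fitted and categorized by curve class.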
SW480 rerep: A quantitative high throughput screen for small molecules that induce DNA re-replication in SW480 colon adenocarcinoma cells; SW480 DNA re-replication, Hoechst DNA content imaging, 48 h; AID 624297, 2012; 340,000 tested, 1.8% active; Potency, µM (titrated, usually from 46.1 µM), for the others: at the highest dose re-replication activation, most hits filed as activators; note: % of control where 0% means no effect; nearly all actives have a fitted effect of over 55% in size
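Treated cells incubate 48 hr (37 C, 5% CO2), are stained 40 min with Hoechst, and nuclear fluorescence is enumerated; a rise in nuclei with high DNA signal marks re-replication.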
KB-3-1 tox: qHTS assay for MDR1-selective chemotherapeutics: Primary screen using the parental adenocarcinoma cell KB-3-1. KB-3-1 viability, CellTiter-Glo ATP luminescence, 72 h. Potency, µM (titrated, usually from 46.1 µM), hits mostly cytotoxic. 400,000 tested, 1.4% active. AID 1347075, 2019; note: % is set by controls: 0 for no effect and ±100 for the full control effect; nearly all actives have a fitted effect of over 60% in size
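Cells are dispensed, compounds pinned in, plates held at 37 °C for 72 h, then CellTiter-Glo is added and luminescence read after 10 minutes. Cell line: parental KB-3-1 in phenol-red-free DMEM, 10% FBS.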
Active calls of the source: *; i = inactive; ? = inconclusive; / = no result shown; [ ] = remark or other dose. Calls come from the whole dose curve; as a rule, active = well fitted curve in the direction sought with a large enough effect; inconclusive = small, poorly fitted or top-dose-only effect, or another doubt; inactive = no such curve, though single readings can be large; an effect the other way counts as inactive or inconclusive. Potency is the fitted concentration of half-maximal effect.

SMILES	HT1080 IDH1KD tx	MCF10A rereplic	KB-V1 cytotox	HT1080-NT tox	SW480 rerep	KB-3-1 tox
CCc1ccc(/C=N/NC(=O)c2c[nH]c3ccccc23)s1	-8%	3%	?	-5%	2%	i
N=c1c(C(=O)NC2CCCC2)cc2c(=O)n3ccccc3nc2n1CC1CCCO1 (stereo not given)	2%	?	i	-3%	?	?
Cc1ccc2c(c1)c1c(c(=O)n(-c3ccccc3C)c(=O)n1CC(=O)NCCC1=CCCCC1)n2C	/	/	i	/	/	i
CCOC(=O)/C(C#N)=C1/SC(CC)C(=O)N1c1ccc(Br)cc1 (stereo not given)	14%	7%	8.2µM*	-2%	-13%	i
O=c1[nH]c(Nc2ccccc2)cc2cc(Br)ccc12	-23%	?	?	-12%	?	i
Cc1ccc(Sc2ccc(NC(=O)CCl)cc2)cc1C	-27%	?	?	-24%	?	?
Cc1cc(SCc2ccc(Cl)cc2Cl)nc(=O)[nH]1	?	9.2µM*	i	-10%	?	?
O=C1C2C3C=CC(C3)C2C(=O)N1c1ccc2c(c1)CCC2 (stereo not given)	1%	-4%	18µM*	1%	-6%	i
O=C(CCc1ccc(S(=O)(=O)N2CCOCC2)cc1)Nc1nc(COc2ccccc2)cs1	?	?	2.9µM*	?	1%	5.2µM*
CCC(C)NC(=O)c1ccc(C2SCC(=O)N2Cc2ccccc2)cc1 (stereo not given)	0%	-2%	?	-5%	-3%	i
COc1ccc(CC(=O)N(c2ccccc2)c2nc(C)cs2)cc1	-4%	23%	16µM*	-6%	-25%	i
COc1ccc(C(=O)Nc2ccc(N3CCOCC3)cc2)cc1S(=O)(=O)N1CCOCC1	2%	1%	i	1%	-2%	i
CCOC(=O)c1sc(NC(=O)CCSC)nc1C	-4%	8%	?	-10%	?	i
COc1ccccc1/C=C/C=N/NC(=O)c1cc(-c2ccc(C)o2)[nH]n1	?	?	?	?	?	i
Cc1ccc(C(=O)NC(=S)NCc2ccccc2)cc1Br	12%	2%	i	11%	0%	i
CN(C)c1ncnc2c1nnn2C1OC(CO)C(O)C1O (stereo not given)	0.46µM*	/	1.6µM*	0.58µM*	/	i
CCN(CC)CCNC(=O)c1ccc(NC(=O)c2ccc(C(=O)c3ccccc3)cc2)cc1	21µM*	-20%	i	21µM*	13%	i
O=C(COC(=O)CCC(=O)c1ccc(F)cc1)Nc1cccc(S(=O)(=O)N2CCOCC2)c1	-1%	-1%	i	0%	-2%	i
CC(CN(C)C)C(C)(O)Cc1ccc(Cl)cc1 (stereo not given)	/	6%	/	/	-3%	/
COc1ccc(N=C2C(=S)N(c3ccc(OC)cc3)C(=NS(=O)(=O)c3ccccc3)N2c2ccccc2)cc1	11%	13%	?	-3%	-1%	i
OCCCCCN=c1cc(-c2ccccc2)oc2ccc(Cl)cc12	-27%	26%	?	-9%	19%	?
CCN1C(=O)c2ccccc2S(=O)c2ccc(C(=O)N3CCN(c4ccccc4OC)CC3)cc21 (stereo not given)	/	/	i	/	/	i
CC1CCN(C2=NC(=O)/C(=C/c3cn(-c4ccccc4)nc3-c3cccc(S(=O)(=O)N(C)C)c3)S2)CC1	0%	5%	i	-2%	21µM*	i
CC(C)(C)c1ccc(/C=N/OCC(=O)NCc2ccc(F)cc2)cc1	?	?	?	?	21µM*	i
O=C(NCCCN1CCOCC1)c1ccc(CSc2ccc(Cl)cc2)cc1	?	?	?	18µM*	?	?
COc1ccc(C(=O)NC(=S)Nc2cccc(S(=O)(=O)N3CCOCC3)c2)cc1	13µM*	16µM*	5.2µM*	15µM*	?	5.8µM*
COc1ccc(CN(C(=O)CSc2nnc(-c3ccc(F)cc3)o2)c2ccc(F)cc2)cc1	-7%	1%	21µM*	1%	0%	i
O=C1N=C(N2CCCCC2)S/C1=C/C1=Cc2ccccc2OC1	1%	18µM*	i	14%	23%	i
